# Measured values published in PubChem BioAssay (EPA / NIEHS).
# Activity calls are given as the source filed them. How the source made its calls: active means hit-call score of the fitted dose curve at least 0.9, where 1 is the maximum; inactive means score below 0.9.
# Experiment: CCTE_Shafer_MEA_dev_burst_duration_mean: CCTE's Neural Network Formation Assay for Mean Burst Duration, Shafer Lab (AID 2284045);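 on AC50: curve fitted for loss meaning shorter burst duration than DMSO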
# Method in brief: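 Mean single-electrode burst duration (first to last spike), averaged over bursting electrodes per well, then integrated as area-under-curve across recordings at days 5, 7, 9 and 12. Rat cortical cultures on MEAs, compound present from plating, refreshed at feeds.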
Compound,outcome,AC50
OCC(F)(F)C(F)(F)C(F)(F)C(F)F,inactive,
CC(CCl)OP(=O)(OC(C)CCl)OC(C)CCl (centres undefined),inactive,
O=C(O)C=C(C(F)(F)F)C(F)(F)F,inactive,
O=C(O)C(F)(F)C(F)(F)C(F)F,inactive,
FC(F)(F)C(F)(F)C(F)(F)C(F)(F)C(F)(F)CCI,inactive,
OCCCC(F)(F)C(F)(F)C(F)(F)F,inactive,
O=C(O)C(F)(F)C(F)(F)C(F)(F)F,inactive,
Cc1ccc(S(=O)(=O)OCC(F)(F)C(F)(F)C(F)(F)C(F)(F)C(F)(F)C(F)F)cc1,inactive,
OCC(F)(F)C(F)(F)C(F)(F)C(F)(F)C(F)(F)C(F)F,inactive,
O=C(O)C(F)(F)C(F)(F)C(F)(F)C(F)(F)C(F)(F)C(F)(F)C(F)(F)C(F)(F)Cl,inactive,
O=P(O)(O)OCCC(F)(F)C(F)(F)C(F)(F)C(F)(F)C(F)(F)C(F)(F)F,inactive,
O=C(O)C(F)(F)C(F)(F)C(F)(F)C(F)(F)C(F)(F)C(F)(F)C(F)(F)C(F)(F)C(F)(F)C(F)F,inactive,
OC[C@@H](O)[C@@H](O)[C@H](O)[C@@H](O)CO,inactive,
NC(=O)C(F)(F)C(F)(F)C(F)(F)C(F)(F)F,inactive,
O=S(=O)(OCCOC(F)(F)F)C(F)(F)F,inactive,
OCC(F)(F)C(F)(F)C(F)(F)F,inactive,
COC(=O)CCC(F)(F)C(F)(F)C(F)(F)C(F)(F)F,inactive,
N=C(N)C(F)(F)C(F)(F)C(F)(F)C(F)(F)C(F)(F)C(F)(F)C(F)(F)F,inactive,
CC(C)(C)C(=O)CC(=O)C(F)(F)C(F)(F)C(F)(F)F,inactive,
FC(F)(F)C(F)(F)CNCC(F)(F)C(F)(F)F,inactive,
O=S(=O)(OCC(F)F)C(F)(F)F,inactive,
C=CC(=O)OCC(F)(F)C(F)(F)C(F)(F)C(F)(F)COC(=O)C=C,,2870 nM (active)
FC(F)(F)C(F)(F)C(F)(F)C(F)(F)C(F)(F)C(F)(F)CC1CO1 (centres undefined),inactive,

# Experiment: CCTE_Shafer_MEA_dev_interburst_interval_mean: CCTE's Neural Network Formation Assay for Mean Interburst Interval, Shafer Lab (AID 2284046);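 further: well-mean interburst interval of bursting electrodes as AUC over four recording days; curve fitted for decrease in interburst interval relative to DMSO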
# Method in brief: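 Rat cortical neurons, 1.5 x 10^5 cells/well, 48-well MEA; compound from day 0 through DIV 12, media and treatment renewed DIV 5/9. Recordings DIV 5, 7, 9, 12; well-mean interburst interval → trapezoidal AUC, loss direction vs DMSO.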
Compound,outcome,AC50
OCC(F)(F)C(F)(F)C(F)(F)C(F)F,inactive,
CC(CCl)OP(=O)(OC(C)CCl)OC(C)CCl (centres undefined),inactive,
O=C(O)C=C(C(F)(F)F)C(F)(F)F,inactive,
O=C(O)C(F)(F)C(F)(F)C(F)F,inactive,
FC(F)(F)C(F)(F)C(F)(F)C(F)(F)C(F)(F)CCI,inactive,
OCCCC(F)(F)C(F)(F)C(F)(F)F,inactive,
O=C(O)C(F)(F)C(F)(F)C(F)(F)F,inactive,
Cc1ccc(S(=O)(=O)OCC(F)(F)C(F)(F)C(F)(F)C(F)(F)C(F)(F)C(F)F)cc1,inactive,
OCC(F)(F)C(F)(F)C(F)(F)C(F)(F)C(F)(F)C(F)F,inactive,
O=C(O)C(F)(F)C(F)(F)C(F)(F)C(F)(F)C(F)(F)C(F)(F)C(F)(F)C(F)(F)Cl,inactive,
O=P(O)(O)OCCC(F)(F)C(F)(F)C(F)(F)C(F)(F)C(F)(F)C(F)(F)F,inactive,
O=C(O)C(F)(F)C(F)(F)C(F)(F)C(F)(F)C(F)(F)C(F)(F)C(F)(F)C(F)(F)C(F)(F)C(F)F,inactive,
OC[C@@H](O)[C@@H](O)[C@H](O)[C@@H](O)CO,inactive,
NC(=O)C(F)(F)C(F)(F)C(F)(F)C(F)(F)F,inactive,
O=S(=O)(OCCOC(F)(F)F)C(F)(F)F,inactive,
OCC(F)(F)C(F)(F)C(F)(F)F,inactive,
COC(=O)CCC(F)(F)C(F)(F)C(F)(F)C(F)(F)F,inactive,
N=C(N)C(F)(F)C(F)(F)C(F)(F)C(F)(F)C(F)(F)C(F)(F)C(F)(F)F,inactive,
CC(C)(C)C(=O)CC(=O)C(F)(F)C(F)(F)C(F)(F)F,inactive,
FC(F)(F)C(F)(F)CNCC(F)(F)C(F)(F)F,inactive,
O=S(=O)(OCC(F)F)C(F)(F)F,inactive,
C=CC(=O)OCC(F)(F)C(F)(F)C(F)(F)C(F)(F)COC(=O)C=C,,4200 nM (active)
FC(F)(F)C(F)(F)C(F)(F)C(F)(F)C(F)(F)C(F)(F)CC1CO1 (centres undefined),inactive,

# Experiment: CCTE_Shafer_MEA_dev_network_spike_number: CCTE's Neural Network Formation Assay for Number of Network Spikes, Shafer Lab (AID 2284048);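 further: synchronized bursts across electrodes counted on days 5 7 9 12 and integrated as AUC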;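 on AC50: fit as a loss of signal meaning fewer network spikes than DMSO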
# Method in brief: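 Number of network spikes (coordinated firing across electrodes) recorded on days 5, 7, 9 and 12 and summarised as area under the curve. Rat cortical cultures on MEA, continuous compound exposure with full medium/treatment exchange at DIV 5 and 9.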
Compound,outcome,AC50
OCC(F)(F)C(F)(F)C(F)(F)C(F)F,inactive,
CC(CCl)OP(=O)(OC(C)CCl)OC(C)CCl (centres undefined),inactive,
O=C(O)C=C(C(F)(F)F)C(F)(F)F,inactive,
O=C(O)C(F)(F)C(F)(F)C(F)F,inactive,
FC(F)(F)C(F)(F)C(F)(F)C(F)(F)C(F)(F)CCI,inactive,
OCCCC(F)(F)C(F)(F)C(F)(F)F,inactive,
O=C(O)C(F)(F)C(F)(F)C(F)(F)F,inactive,
Cc1ccc(S(=O)(=O)OCC(F)(F)C(F)(F)C(F)(F)C(F)(F)C(F)(F)C(F)F)cc1,inactive,
OCC(F)(F)C(F)(F)C(F)(F)C(F)(F)C(F)(F)C(F)F,inactive,
O=C(O)C(F)(F)C(F)(F)C(F)(F)C(F)(F)C(F)(F)C(F)(F)C(F)(F)C(F)(F)Cl,inactive,
O=P(O)(O)OCCC(F)(F)C(F)(F)C(F)(F)C(F)(F)C(F)(F)C(F)(F)F,inactive,
O=C(O)C(F)(F)C(F)(F)C(F)(F)C(F)(F)C(F)(F)C(F)(F)C(F)(F)C(F)(F)C(F)(F)C(F)F,inactive,
OC[C@@H](O)[C@@H](O)[C@H](O)[C@@H](O)CO,inactive,
NC(=O)C(F)(F)C(F)(F)C(F)(F)C(F)(F)F,inactive,
O=S(=O)(OCCOC(F)(F)F)C(F)(F)F,inactive,
OCC(F)(F)C(F)(F)C(F)(F)F,inactive,
COC(=O)CCC(F)(F)C(F)(F)C(F)(F)C(F)(F)F,inactive,
N=C(N)C(F)(F)C(F)(F)C(F)(F)C(F)(F)C(F)(F)C(F)(F)C(F)(F)F,inactive,
CC(C)(C)C(=O)CC(=O)C(F)(F)C(F)(F)C(F)(F)F,inactive,
FC(F)(F)C(F)(F)CNCC(F)(F)C(F)(F)F,inactive,
O=S(=O)(OCC(F)F)C(F)(F)F,inactive,
C=CC(=O)OCC(F)(F)C(F)(F)C(F)(F)C(F)(F)COC(=O)C=C,,2280 nM (active)
FC(F)(F)C(F)(F)C(F)(F)C(F)(F)C(F)(F)C(F)(F)CC1CO1 (centres undefined),inactive,
